Among the data in PubChem BioAssay (EPA / NIEHS) are AC50 and outcome values, retold here.

The source made the active and inactive calls. Rule for the calls: active = hit-call score of the fitted dose curve at least 0.9, where 1 is the maximum; inactive = score below 0.9.

Read-out in assay [1]: Interleukin-1 alpha (IL1a), IL1A (gene 3552)
The assay can be described thus: BSK_KF3CT_IL1a: BioMAP Diversity Plus: KF3CT Assay for Interleukin-1 alpha (IL1a) Biomarker Activity (AID 2283070). To be noted: primary human keratinocytes with fibroblasts; actives raise or lower the signal. Summed up: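 Readout is IL-1a level by ELISA, compared bidirectionally with DMSO as baseline. Cells: human keratinocytes co-cultured with foreskin fibroblasts, harvested 24 h post-dose.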

Read-out in assay [2]: TIMP metallopeptidase inhibitor 2 (TIMP2), TIMP2 (gene 7077)
The assay can be described thus: BSK_KF3CT_TIMP2: BioMAP Diversity Plus: KF3CT Assay for TIMP metallopeptidase inhibitor 2 (TIMP2) Biomarker Activity (AID 2283071). The following applies: primary human keratinocytes with fibroblasts; actives raise or lower the signal. Summed up: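 Measurements come from ELISA detection of TIMP-2 at 24 hours in a dosed human keratinocyte and foreskin fibroblast co-culture. DMSO serves as negative control and baseline.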

Read-out in assay [3]: Transforming growth factor beta 1 (TGFb1), TGFB1 (gene 7040)
The assay can be described thus: BSK_KF3CT_TGFb1: BioMAP Diversity Plus: KF3CT Assay for Transforming growth factor beta 1 (TGFb1) Biomarker Activity (AID 2283072). The following applies: primary human keratinocytes with fibroblasts; actives raise or lower the signal. Put shortly: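 TGF-b1 ELISA on a 24 h dosed co-culture of human keratinocytes and foreskin fibroblasts; cytotoxicity tracked in parallel cultures by SRB staining.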

Read-out in assay [4]: C-C motif chemokine 2 (Homo sapiens) (UniProt P13500)
As to the kind of experiment: BSK_KF3CT_MCP1: BioMAP Diversity Plus: KF3CT Assay for Monocyte Chemoattractant Protein 1 (MCP1/CCL2) Biomarker Activity (AID 2283073). The following applies: primary human keratinocytes with fibroblasts; actives raise or lower the signal. Put shortly: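 Keratinocytes and foreskin fibroblasts were co-cultured, dosed with chemical, and sampled 24 h later. MCP-1 was quantified by ELISA, and the endpoint was analyzed with bidirectional fitting using DMSO as negative control.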

Read-out in assay [5]: Matrix Metallopeptidase 9 (MMP9), MMP9 (gene 4318)
The assay can be described thus: BSK_KF3CT_MMP9: BioMAP Diversity Plus: KF3CT Assay for Matrix Metallopeptidase 9 (MMP9) Biomarker Activity (AID 2283074).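 For AC50: MMP9 protein level quantified by ELISA in the co-culture.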 To be noted: primary human keratinocytes with fibroblasts; actives raise or lower the signal. Summed up: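 Values come from bidirectional fitting relative to DMSO of MMP-9 levels, which were measured by ELISA. Measurements were taken 24 h after chemical dosing of a keratinocyte and foreskin fibroblast co-culture.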

Read-out in assay [6]: urokinase plasminogen activator (uPA), PLAU (gene 5328)
As to the kind of experiment: BSK_KF3CT_uPA: BioMAP Diversity Plus: KF3CT Assay for urokinase plasminogen activator (uPA) Biomarker Activity (AID 2283075). To be noted: primary human keratinocytes with fibroblasts; actives raise or lower the signal. Put shortly: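 Values derive from bidirectional fitting against DMSO controls. Keratinocyte/foreskin fibroblast co-cultures received chemical; 24 h later uPA was detected by ELISA, with SRB total-protein staining in parallel wells for overt cytotoxicity.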

Read-out in assay [7]: CD40, CD40 (gene 958)
The assay can be described thus: BSK_LPS_CD40: BioMAP Diversity Plus: LPS Assay for CD40 Biomarker Activity (AID 2283076). To be noted: primary human HUVEC with PBMC; actives raise or lower the signal. Put shortly:
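CD40 signal, measured by ELISA, is fitted in both directions relative to DMSO vehicle. The system is an LPS-driven human vascular primary co-culture of endothelial cells and PBMC, sampled 24 h after compound addition.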

Read-out in assay [8]: E-selectin (Homo sapiens) (UniProt P16581)
As to the kind of experiment: BSK_LPS_Eselectin: BioMAP Diversity Plus: LPS Assay for Eselectin Biomarker Activity (AID 2283077). To be noted: primary human HUVEC with PBMC; actives raise or lower the signal. Summed up: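 Signal of E-selectin, detected by ELISA, served as the endpoint; cells were umbilical vein endothelium with PBMC, read 24 h after treatment. DMSO defined baseline, and both increases and decreases were fitted.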

Read-out in assay [9]: Interleukin-8 (IL8), CXCL8 (gene 3576)
The assay can be described thus: BSK_LPS_IL8: BioMAP Diversity Plus: LPS Assay for Interleukin-8 (IL8) Biomarker Activity (AID 2283078). The following applies: primary human HUVEC with PBMC; actives raise or lower the signal. Summed up:
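Endothelial cells and PBMC from human donors are co-cultured, treated with chemicals and LPS, then assayed for IL-8 by ELISA after 24 h. Parallel SRB staining (0.1% SRB after 10% TCA fixation, 560 nm) flags cytotoxicity.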

A short description of assay [10]: BSK_LPS_SRB: Viability Assessment in the BioMAP Diversity Plus: LPS Assay (AID 2283079).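 Note: total protein by sulforhodamine B absorbance as a cytotoxicity measure; measured one day after compound addition; fitted in both directions against DMSO so loss or gain of signal counts.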 To be noted: primary human HUVEC with PBMC. Summed up:
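Overt cytotoxicity was gauged by sulforhodamine B total-protein staining in a primary human vascular endothelial and mononuclear cell co-culture 24 h post-dosing. Activity was fitted in both directions relative to DMSO.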

Read-out in assay [11]: Interleukin-1 alpha (IL1a), IL1A (gene 3552)
As to the kind of experiment: BSK_LPS_IL1a: BioMAP Diversity Plus: LPS Assay for Interleukin-1 alpha (IL1a) Biomarker Activity (AID 2283080). The following applies: primary human HUVEC with PBMC; actives raise or lower the signal. Put shortly: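 Measured: IL-1 alpha via ELISA at 24 h in LPS-activated human umbilical vein endothelium–PBMC co-culture. Baseline: DMSO, bidirectional fitting.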

Read-out in assay [12]: Monocyte Chemoattractant Protein-1 (MCP1), CCL2 (gene 6347)
The assay can be described thus: BSK_LPS_MCP1: BioMAP Diversity Plus: LPS Assay for Monocyte Chemoattractant Protein-1 (MCP1) Biomarker Activity (AID 2283081).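 For AC50: secreted MCP-1 protein quantified by ELISA in culture supernatant.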 The following applies: primary human HUVEC with PBMC; actives raise or lower the signal. Put shortly:
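LPS-stimulated HUVEC/PBMC co-culture; chemical, 24 h; MCP-1 by ELISA; bidirectional fit vs DMSO; cytotoxicity via SRB (0.1% stain, 10% TCA fix, 560 nm) in parallel wells.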

Assay [13] in a line: BSK_LPS_PGE2: BioMAP Diversity Plus: LPS Assay for Prostaglandin E2 (PGE2) Biomarker Activity (AID 2283082). To be noted: primary human HUVEC with PBMC; actives raise or lower the signal. Summed up:
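Primary human endothelial cells and blood mononuclear cells, co-cultured with LPS, receive test chemical; PGE2 ELISA follows at 24 h, with SRB-stained parallel cultures flagging cytotoxicity.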

Read-out in assay [14]: Macrophage colony-stimulating factor (MCSF), CSF1 (gene 1435)
The assay can be described thus: BSK_LPS_MCSF: BioMAP Diversity Plus: LPS Assay for Macrophage colony-stimulating factor (MCSF) Biomarker Activity (AID 2283083). To be noted: primary human HUVEC with PBMC; actives raise or lower the signal. Summed up: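 Compound is added to a human vascular primary co-culture of umbilical vein endothelium and blood mononuclear cells. After 24 h, M-CSF is quantified by ELISA. Signal changes are fitted in both directions against DMSO.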

Read-out in assay [15]: Tissue Factor, F3 (gene 2152)
As to the kind of experiment: BSK_LPS_TissueFactor: BioMAP Diversity Plus: LPS Assay for Tissue Factor Biomarker Activity (AID 2283084). To be noted: primary human HUVEC with PBMC; actives raise or lower the signal. Put shortly:
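In this co-culture system of umbilical vein endothelium with PBMC, stimulated with LPS, cell-surface CD142 is detected by ELISA at 24 h. Endpoint values derive from bidirectional fitting, DMSO serving as baseline.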

Read-out in assay [16]: Tumor necrosis factor (Homo sapiens) (UniProt P01375)
The assay can be described thus: BSK_LPS_TNFa: BioMAP Diversity Plus: LPS Assay for Tumour Necrosis Factor alpha (TNFa) Biomarker Activity (AID 2283085).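 For AC50: TNFa protein level quantified by ELISA in the co-culture.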 To be noted: primary human HUVEC with PBMC; actives raise or lower the signal. Summed up: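 ELISA-based TNFa endpoint in a human endothelial–PBMC co-culture sampled 24 h post-exposure. Curves were fitted in both directions using DMSO as baseline of activity.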

Read-out in assay [17]: Vascular cell adhesion molecule 1 (VCAM1), VCAM1 (gene 7412)
The assay can be described thus: BSK_LPS_VCAM1: BioMAP Diversity Plus: LPS Assay for Vascular cell adhesion molecule 1 (VCAM1) Biomarker Activity (AID 2283086). To be noted: primary human HUVEC with PBMC; actives raise or lower the signal. Put shortly:
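Measured by ELISA: VCAM-1 in LPS-activated HUVEC/PBMC co-cultures 24 h after treatment. Values reflect bidirectional fitting with DMSO as baseline.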

Read-out in assay [18]: CD38, CD38 (gene 952)
The assay can be described thus: BSK_SAg_CD38: BioMAP Diversity Plus: SAg Assay for CD38 Biomarker Activity (AID 2283087). The following applies: primary human HUVEC with PBMC; actives raise or lower the signal. Put shortly: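 Measures CD38 on a human endothelial/PBMC co-culture driven by SEB and TSST-1, 24 h after compound exposure, using ELISA with fluorescence detection; DMSO defines baseline for bidirectional curve fitting.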

Read-out in assay [19]: CD40, CD40 (gene 958)
As to the kind of experiment: BSK_SAg_CD40: BioMAP Diversity Plus: SAg Assay for CD40 Biomarker Activity (AID 2283088). The following applies: primary human HUVEC with PBMC; actives raise or lower the signal. Put shortly: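 Fluorescence ELISA read-out of CD40 from umbilical vein endothelium plus peripheral blood mononuclear cells, sampled 24 h after dosing. Values come from bidirectional curve fitting with DMSO as baseline.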

Read-out in assay [20]: CD69, CD69 (gene 969)
As to the kind of experiment: BSK_SAg_CD69: BioMAP Diversity Plus: SAg Assay for CD69 Biomarker Activity (AID 2283089).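 For AC50: cell surface CD69 protein quantified by ELISA with fluorescence detection.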 The following applies: primary human HUVEC with PBMC; actives raise or lower the signal. Summed up:
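HUVEC co-cultured with PBMC were dosed with chemical, and CD69 was measured by ELISA with fluorescence read-out 24 h later. Bidirectional curve fitting used DMSO as negative control and activity baseline.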

One may read the AC50 as the midpoint of the concentration-response curve, whichever way the signal moves.

E-selectin (Homo sapiens), sequence (P16581 whole entry, looked up): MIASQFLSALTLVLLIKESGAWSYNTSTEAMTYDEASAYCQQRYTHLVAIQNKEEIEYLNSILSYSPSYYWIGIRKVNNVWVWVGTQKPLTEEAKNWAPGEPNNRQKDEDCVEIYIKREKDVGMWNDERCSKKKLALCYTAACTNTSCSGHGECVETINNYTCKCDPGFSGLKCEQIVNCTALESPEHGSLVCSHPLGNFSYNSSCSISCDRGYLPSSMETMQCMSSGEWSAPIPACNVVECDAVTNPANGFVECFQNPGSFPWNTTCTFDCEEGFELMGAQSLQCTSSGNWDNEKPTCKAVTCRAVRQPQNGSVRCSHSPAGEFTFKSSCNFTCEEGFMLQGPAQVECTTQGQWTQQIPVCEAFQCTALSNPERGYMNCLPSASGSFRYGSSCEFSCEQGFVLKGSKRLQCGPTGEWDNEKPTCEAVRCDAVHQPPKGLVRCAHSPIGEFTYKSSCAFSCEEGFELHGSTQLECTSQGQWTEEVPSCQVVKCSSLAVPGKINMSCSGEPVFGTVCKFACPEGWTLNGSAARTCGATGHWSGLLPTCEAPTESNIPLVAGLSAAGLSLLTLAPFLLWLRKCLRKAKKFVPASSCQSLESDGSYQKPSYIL
Tumor necrosis factor (Homo sapiens), sequence (P01375 whole entry, looked up): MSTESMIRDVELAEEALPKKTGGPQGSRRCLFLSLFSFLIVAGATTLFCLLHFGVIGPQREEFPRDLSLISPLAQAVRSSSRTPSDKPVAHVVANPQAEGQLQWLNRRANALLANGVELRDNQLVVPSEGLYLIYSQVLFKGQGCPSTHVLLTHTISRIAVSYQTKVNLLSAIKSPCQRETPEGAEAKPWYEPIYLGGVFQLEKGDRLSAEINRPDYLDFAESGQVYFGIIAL

With `ClC1=C(Cl)C2(Cl)C3C(Cl)C(Cl)CC3C1(Cl)C2(Cl)Cl` (stereo not drawn), the AC50 in assay [1] is 20 µM (active); in assay [2], 26.8 µM (active); in assay [3], 20 µM (active); in [5], 13.3 µM (active); in assay [6], 27.9 µM (active); in assay [7], 14.9 µM (active). Also, the AC50 was 30.4 µM (active) in assay [8]; 34 µM (active) in [9]; 29.9 µM (active) in assay [10]; 26 µM (active) in assay [11]; 33.2 µM (active) in assay [12]; 27.9 µM (active) in assay [14]. For the same compound, the AC50 is 31.5 µM (active) in assay [15]; 32.7 µM (active) in assay [16]; 29.2 µM (active) in assay [17]; 29.7 µM (active) in assay [18]; 24.4 µM (active) in assay [19]; 27.5 µM (active) in [20]. The outcome in [4] and in assay [13] was inactive.

Regarding `ClC(Cl)(Cl)c1ccccc1`, the outcome in [1], in assay [2], in assay [3], in assay [4], in [5] and in assay [6] was inactive. In addition, the outcome in assay [7], in assay [8], in assay [9], in assay [10], in [11] and in assay [12] was inactive. Further, the outcome in assay [13], in assay [15], in [16], in [17], in assay [18] and in [19] was inactive. The outcome in [20] was inactive.

Regarding `CCCCN(CCCC)SN(C)C(=O)Oc1cccc2c1OC(C)(C)C2`, the outcome in [1], in assay [2], in assay [3], in [4], in assay [6] and in assay [13] was inactive. The result in assay [15] was inactive. In addition, the AC50 was 13.8 µM (active) in [5]; 20 µM (active) in assay [7]; 30.8 µM (active) in [8]; 30.9 µM (active) in assay [9]; 28.4 µM (active) in assay [10]; 29.8 µM (active) in [11]. Also, the AC50 was 30.9 µM (active) in [12]; 30.9 µM (active) in assay [14]; 25.7 µM (active) in assay [17]; 31.4 µM (active) in [18]; 26.2 µM (active) in assay [19]; 27.6 µM (active) in [20].
